The list is not random: actives were taken first. Their share in the collection is about 3.7%.
MITF act: activators of MITF-driven TRPM1 promoter activity in SK-MEL-5 cells | SK-MEL-5 TRPM1-promoter luciferase, 24 h; % of positive control, neutral wells = 0 | hit rate 0.75% among 300,000 | activation, % at 12.5 µM;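 active = mean activation of at least 80% with every replicate also reaching 80%; inconclusive = mean reaches 80% but some replicate falls short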;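 note: 0% = neutral control wells and 100% = parthenolide positive control wells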
MLL AF4-AF9 inh: inhibitors of human MLL-AF4/AF9 interaction | P42568 | AlphaScreen, biotin-AF4 peptide binding to FLAG-AF9 | inhibition, % at 10 µM | hit rate 0.47% among 350,000;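 active = every replicate reaching a set inhibition limit, whatever the replicate mean, cut at about 25% in these data; inconclusive = mean inhibition reaches that limit but some replicates miss it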;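 note: 0% = plate neutral control median and 100% = total signal loss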
Target sequence (P42568 whole entry, looked up): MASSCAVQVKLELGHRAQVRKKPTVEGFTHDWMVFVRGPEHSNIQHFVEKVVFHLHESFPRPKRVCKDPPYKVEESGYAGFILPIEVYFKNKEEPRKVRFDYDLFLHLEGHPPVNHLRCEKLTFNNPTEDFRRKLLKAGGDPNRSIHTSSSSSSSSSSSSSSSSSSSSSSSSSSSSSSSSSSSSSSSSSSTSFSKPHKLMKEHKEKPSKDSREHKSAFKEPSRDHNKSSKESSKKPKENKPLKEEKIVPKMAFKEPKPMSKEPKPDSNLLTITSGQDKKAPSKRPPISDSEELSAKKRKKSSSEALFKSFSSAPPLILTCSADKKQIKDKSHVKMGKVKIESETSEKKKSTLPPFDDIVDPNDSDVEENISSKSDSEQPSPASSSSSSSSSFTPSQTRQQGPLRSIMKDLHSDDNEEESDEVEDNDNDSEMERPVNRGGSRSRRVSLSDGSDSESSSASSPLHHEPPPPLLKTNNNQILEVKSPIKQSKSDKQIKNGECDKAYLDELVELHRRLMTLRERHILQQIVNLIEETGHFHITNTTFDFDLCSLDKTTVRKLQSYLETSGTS
Ecoli rRNA inh: inhibitors of bacterial rRNA selective over humanized ribosomes; E. coli WT GFP vs humanized-ribosome RFP mutants, fluorescence, 24 h; hits give low values; DMSO median 0, no signal -100; GFP signal change (wild-type ribosome), % (no concentration beside the values); hit rate 1.6% among 350,000; AID 720706;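 active = significant combined selectivity score with lowered wild-type GFP, culture density cut under 30%, mutant RFP and density less affected; inactive = any of these conditions unmet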
esBAF inh: inhibitors of esBAF chromatin remodeling in mouse ES cells. Bmi1-luciferase knock-in reporter, 24 h; 100% = twice the neutral-well signal. AID 602393. hit rate 2% among 350,000. reporter increase, % at 12.5 µM; in the data active = activation above about 40%; inconclusive = no clear call, values can overlap the other calls;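 note: 0% = median of the plate's neutral control wells and 100% = double that signal; a rise in the Bmi1 reporter signal indicates esBAF inhibition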
Wnt act: activators of Wnt/beta-catenin signaling | Wnt/beta-catenin reporter cell assay, activator, plate reader | activation, % at 9.35 µM | hit rate 1.2% among 300,000; in the data active = activation above about 30%, passing the limit was not always enough; inconclusive = no clear call, values can overlap the other calls;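 note: 0% = neutral control wells and 100% = positive control wells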
Active calls of the source: *; ? = inconclusive; . = no result shown; + = active, no number.

SMILES	MITF act	MLL AF4-AF9 inh	Ecoli rRNA inh	esBAF inh	Wnt act
CC(C)[C@@H](C(=O)NCc1ccco1)N1C(=O)N2CCc3c([nH]c4ccccc34)[C@@]2(C)C1=O	.	6.0	.	12.4	-1.3
COc1ccc(C(=O)N2CCN(C)C(C)C2)cc1OC1CCN(C(C)=O)CC1 (configuration not stated)	5.7	-0.7	14.0	-4.0	2.6
O=C(NC(=S)Nc1ccc2ncccc2c1)c1ccccc1	74.9	-0.7	-20.7*	67.2*	15.1
CC1(C)CSC(=NCCc2ccccc2)N1	17.5	-1.2	2.2	44.6*	-2.1
CC(C)NC(=O)N1CCCCN2[C@H](CO)[C@H](c3ccc(C#C[C@@H](C)O)cc3)[C@H]2C1	.	.	6.8	.	.
Cc1cc(Br)ccc1OCCCCNCCO	16.9	.	.	-4.4	.
COc1ccc2nc(NC(=O)c3cccs3)sc2c1	.	3.6	.	?	47.9*
N#CC1CN(C(c2ccccc2)c2ccccc2)C1	-1.9	-2.1	1.8	-6.4	-4.2
COc1ccc(OCC(=O)N2c3ccccc3CC2C)c([N+](=O)[O-])c1 (configuration not stated)	10.7	8.7	-24.4*	.	1.2
CC(C)CN1CCC(=O)N(CCSc2ccccc2)CC1	73.2	0.9	1.1	6.5	42.1*
CN1/C(=C\C(=O)c2cccc([N+](=O)[O-])c2)Sc2ccccc21	18.7	-5.1	5.4	74.7*	20.9
COc1ccc(CN2CC3(C2)CN(Cc2ccc4c(c2)OCO4)[C@@H](CO)c2[nH]c4cc(OC)ccc4c23)cc1	.	49.9*	4.4	.	.
CCCCn1c(N)c(N(CC(C)C)C(=O)c2cc(S(=O)(=O)N3CCOCC3)ccc2Cl)c(=O)[nH]c1=O	0.5	4.1	7.7	-3.7	2.1
COc1ccc(-c2ccc(-c3noc(-c4ccco4)n3)c(OC)n2)cc1	54.1	.	.	47.9*	4.1
Clc1ccc(-c2cn3c(n2)CCC3)cc1	92.5*	.	.	.	.
COc1ccc(NC(=O)CSc2ccccc2)c(OC)c1	39.1	.	.	55.6*	.
C/C(=N\NC(=O)c1ccccc1)c1ccc(NC(=O)c2cccs2)cc1	24.2	-3.9	15.2	.	-0.7
CCOC(=O)C(=Cc1ccc(-n2ccnc2)cc1)C(=O)OCC	-74.3	-0.6	2.2	-6.5	55.6*
O=C(/C=C/c1ccc(Cl)cc1)NC(=S)Nc1ccc(C(=O)O)cc1	12.6	1.1	1.1	0.6	-2.1
Cc1nnsc1C(=O)Nc1cccc(Cl)c1	-3.8	-1.7	-51.8	-5.6	-1.4
COCc1ccc(CN2CCC(C(=O)Nc3cccc(-c4cccc(Cl)c4)c3)CC2)o1	-16.6	6.5	-47.1	-6.4	-0.4
CCCCc1nc2cc(C(=O)N3CCCCC3C(=O)OC)ccc2o1 (configuration not stated)	63.1	0.4	-1.5	64.4*	14.4
CC(C)(C)C(=O)Nc1ccc(C(=O)OC2CCCCC2)cc1	104.6*	.	-4.1	63.6*	.
Clc1cccc(-c2nc(NCCCN3CCOCC3)c3ccccc3n2)c1	-1.8	2.0	-60.3	-6.9	-0.5
O=C(COc1ccc(Cl)cc1Cl)Nc1ccccc1F	.	-2.6	14.3	.	44.6*
SMILES	MITF act	MLL AF4-AF9 inh	Ecoli rRNA inh	esBAF inh	Wnt act
CCCCN1C(=O)/C(=C/C=C2\SCCN2C)SC1=S	91.6*	16.2	-30.3	.	11.4
COc1ccc(-c2n[nH]c(C)c2-c2cc(OC)ccc2O)cc1	4.4	.	.	-3.0	-5.7
COc1ccc(/C=N/n2c(N)nc(-c3ccccc3)c2-c2ccccc2)cc1	.	.	.	35.0	1.3
CCCCN1C(=O)C(O)(CC(=O)c2ccco2)c2cc(Br)ccc21 (configuration not stated)	-3.0	-0.4	-13.8	-7.9	-13.5
c1ccc(CNc2nc(N3CCN(Cc4ccccc4)CC3)nc3ccccc23)cc1	.	8.0	-42.9*	-46.6	0.6
Cc1sc(NC(=S)NC(=O)c2ccco2)c(C(N)=O)c1C	35.9	-2.1	2.8	48.6*	24.5
COc1ccccc1Oc1coc2c(CN3CCN(C)CC3)c(O)ccc2c1=O	-9.1	.	.	3.0	.
O=C(c1ccc(-c2cccc(C(F)(F)F)c2)o1)N1CCOCC1	56.6	.	.	70.5*	-1.3
S=C(Nc1ccccc1)c1nc2ccccc2s1	30.8	-4.1	11.3	.	56.4*
CCOc1ccc(OCC)c(NC(=O)CSc2nc3cccnc3n2C)c1	-10.9	-18.0	-33.0*	.	0.5
CCn1c(C)csc1=NC(=O)c1ccccc1O	27.2	-34.2	-23.1*	?	16.0
CCOc1ccc(CCNC(=O)COC(=O)c2cccc(N(C)C)c2)cc1OCC	44.3	0.8	0.5	53.5*	50.6*
CCOc1ccc2c(c1)-c1c(ssc1=S)C(C)(C)N2C(=O)CSC1=NCCS1	-5.7	.	.	.	-9.4
Cc1ccc(S(=O)(=O)N2C[C@@H](O)COC[C@H]3O[C@H](CC(=O)NCC4CCCCC4)CC[C@@H]32)cc1	.	29.6*	-9.8	4.3	.
COc1cccc(-c2ccc([C@H]3[C@H]4CN(S(=O)(=O)c5cn(C)cn5)CCCCN4[C@H]3CO)cc2)c1	.	-6.3	0.5	3.7	.
COC(=O)c1[nH]c2ccc(Cl)cc2c1NC(=O)Oc1ccccc1	.	.	.	57.9*	20.2
Cc1ccc(Sc2c([N+](=O)[O-])c(=O)n(C)c3ccccc23)cc1	.	-1.5	21.2	-1.4	32.3*
COc1ccc(Cn2c(-c3ccc(C)cc3)c[n+]3ccccc23)cc1	-76.5	0.6	-34.2*	.	-7.1
Cc1ccc(NC(=O)NC2=NN(c3ccccc3)C(=O)/C2=C2/CCCN2C)cc1	4.6	0.9	9.5	4.1	-1.0
COc1cccc(OCc2cc(C(=O)N3CCN(c4ccccc4OC)CC3)no2)c1	83.4*	1.9	8.9	77.5*	36.8*
CS(=O)(=O)N1CCCCN2[C@H](C1)[C@@H](c1ccc(C#Cc3ccccn3)cc1)[C@@H]2CO	.	-8.2	2.1	.	.
COc1cccc(CNC(=O)C(=O)NCCC2CCCCN2S(=O)(=O)c2cccs2)c1 (configuration not stated)	-9.7	-12.6	7.2	.	-3.5
Clc1ccc(CSc2nc3ccncc3[nH]2)cc1	16.5	-8.9	-4.3	-27.4	37.4*
CCN1CCSc2ccc(C(=O)NCc3ccccc3C)cc21	-2.5	49.0*	-3.5	0.1	-0.6
CCC1COCCS(=O)(=O)N1Cc1ccccc1 (configuration not stated)	1.1	?	2.9	0.2	1.1
SMILES	MITF act	MLL AF4-AF9 inh	Ecoli rRNA inh	esBAF inh	Wnt act
COc1ccc(NC(=O)N(C)C[C@H]2Oc3ccc(NC(=O)Cc4ccccc4)cc3CC(=O)N([C@H](C)CO)C[C@@H]2C)cc1	.	-1.1	-1.7	3.8	.
O=C(NCCN1CCOCC1)c1ccc(CS(=O)(=O)c2ccc(Cl)cc2)o1	-6.2	.	16.5	-3.1	.
CCS(=O)(=O)Nc1ccc2c(c1)C(=O)N(C)C[C@@H](OC)[C@H](C)CN(C)[C@@H](C)CO2	.	.	0.5	0.3	.
COCc1cc(N2CCNC[C@@H]2C)ccc1N1CCS(=O)(=O)CC1	.	.	22.5	.	-1.0
COc1ccccc1-c1ccc(/C=N/O)o1	.	2.0	-34.5*	.	7.9
CCNC(=O)COC(=O)c1ccc(-c2nc3ccccc3s2)s1	20.5	-1.5	10.2	.	3.2
O=[N+]([O-])c1cc(/C=N/Nc2nc(N3CCOCC3)nc(N3CCOCC3)n2)ccc1Cl	11.6	-1.5	10.7	.	.
COc1cc(C(N)=O)cc(Br)c1OCc1ccccc1	21.2	4.4	-27.7*	.	-0.9
CN(C)c1ccc(NC(=S)NC(=O)/C=C/c2ccc(Cl)cc2)cc1	57.0	.	.	45.7*	26.8
CCOC1=C2CN(S(=O)(=O)c3ccccc3)[C@@H](c3ccccc3)C[C@H]2[C@H]2C(=O)N(c3ccccc3)C(=O)[C@H]2C1	.	-2.5	1.1	.	-1.6
